Screens deposited in PubChem by National Center for Advancing Translational Sciences (NCATS).
Compounds with a hit are over-represented: about 3.4% of the library has one in this group of screens.
Sm TGR inh: qHTS Assay for the Inhibitors of Schistosoma Mansoni Peroxiredoxins; Potency, µM (highest dose often 114 µM), without a hit: top-dose activity change, negative = inhibition, hits mostly inhibitors; actives 3% (n = 360,000); Schistosoma mansoni thioredoxin glutathione reductase (TGR), Q962Y6; purified TGR, DTNB reduction, TNB absorbance 405 nm; also: nearly all actives have a fitted effect of over 60% in size
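TGR 20 nM + NADPH 100 uM (dispensed conc.), cpd preinc 15 min RT; start with NADPH (500 uM addition) then DTNB (15 mM addition). Kinetic TNB absorbance, 405 nm filter. Four-parameter Hill fit across titration.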
RE007 growth inh: qHTS Assay for Inhibitors of the HIV-1 protein Vpr; S. pombe RE007 Vpr strain, BacTiter-Glo ATP luminescence, 24 h; Potency, µM (series often up to 92.2 µM), for the others: at the top dose activity change, negative = less growth, usual class: inhibitors; actives 0.21% (n = 360,000); AID 651644, 2012; active = well fitted falling curve with a large enough effect; inconclusive = small, poorly fitted or top-dose-only effect; inactive = no such curve, though single readings can be large or run the other way; also: nearly all actives have a fitted effect of over 50% in size
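Fission yeast strain RE007, carrying one chromosomally integrated HIV-1 vpr copy, was seeded at OD 0.01 in PMG+AL medium with 23 nL pinned compound. After 24 h at 30 °C and 99% humidity, viability was read by BacTiter-Glo luminescence.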
AmpC inh detg: qHTS Inhibitors of AmpC Beta-Lactamase (assay with detergent); AmpC hydrolysis of nitrocefin, absorbance 480 nm, 0.01% Triton; actives 0.041% (n = 370,000); Potency, µM (titrated, usually from 114 µM), for inactives: top-dose activity change, negative = inhibition, usual class: inhibitors; AID 485294, 2010;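 also: 0% = no-compound wells and -100% = no-enzyme wells; nearly all actives have a fitted effect of over 25% in size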
Target sequence (P00811 whole entry, looked up): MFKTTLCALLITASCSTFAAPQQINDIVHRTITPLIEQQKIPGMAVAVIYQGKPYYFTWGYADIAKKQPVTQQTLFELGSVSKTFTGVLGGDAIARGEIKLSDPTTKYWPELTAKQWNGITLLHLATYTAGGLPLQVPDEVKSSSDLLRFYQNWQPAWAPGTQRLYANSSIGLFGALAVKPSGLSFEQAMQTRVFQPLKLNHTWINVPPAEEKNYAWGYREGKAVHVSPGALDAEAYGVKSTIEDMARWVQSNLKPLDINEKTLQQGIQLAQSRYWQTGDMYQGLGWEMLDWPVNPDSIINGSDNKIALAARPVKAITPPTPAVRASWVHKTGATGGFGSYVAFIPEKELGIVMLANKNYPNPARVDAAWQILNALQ
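AmpC (5.3 nM in the dispensed reagent) in 20 mM phosphate pH 7.0 with 0.01% (detergent screen) or 0.0001% Triton X-100 was preincubated with compounds for 15 min at room temperature. Nitrocefin was then added from an 800 uM solution, and hydrolysis was followed at 480 nm.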
AmpC no deterg: qHTS Inhibitors of AmpC Beta-Lactamase (assay without detergent); P00811; AmpC nitrocefin hydrolysis, absorbance 480 nm, 0.0001% Triton; Potency, µM (series often up to 57.1 µM), inactives show top-dose activity change, negative = inhibition, most hits filed as inhibitors; actives 0.52% (n = 330,000);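 also: plate controls were no compound for no effect and no enzyme for full effect; nearly all actives have a fitted effect of over 20% in size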
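20 mM phosphate pH 7.0 + 0.01% (detergent screen) or 0.0001% Triton X-100; 5.3 nM AmpC reagent; cpd preinc 15 min RT; nitrocefin (800 uM stock) to start; A480 q20 s × 4 min; Activity was normalised to no-enzyme and no-compound control wells.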
Giardia FBPA inh: qHTS Assay for Inhibitors of Fructose-1,6-bisphosphate Aldolase from Giardia Lamblia; A8B2U2; purified Giardia FBPA; Potency, µM (doses to about 59.6 µM), without a hit: at the highest dose activity, negative = inhibition, actives largely listed as inhibitors; actives 0.71% (n = 290,000); AID 2451, 2010; also: nearly all actives have a fitted effect of over 55% in size
Target sequence (A8B2U2 whole entry, looked up): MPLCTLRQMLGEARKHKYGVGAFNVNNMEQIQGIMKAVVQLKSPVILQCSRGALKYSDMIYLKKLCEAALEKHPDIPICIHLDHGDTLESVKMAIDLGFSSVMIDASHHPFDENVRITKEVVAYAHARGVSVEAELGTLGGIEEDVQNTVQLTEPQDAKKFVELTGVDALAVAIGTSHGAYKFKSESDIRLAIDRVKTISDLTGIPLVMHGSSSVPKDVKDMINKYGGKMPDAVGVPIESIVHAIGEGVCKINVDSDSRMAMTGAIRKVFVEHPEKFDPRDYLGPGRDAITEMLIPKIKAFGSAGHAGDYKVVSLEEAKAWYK
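40 nM FBPA preincubated 10 min at RT with compound (up to 57.5 uM final), then substrate plus GAPDH/TPI/NAD/arsenate coupling and diaphorase/resazurin added. Fluorescence read after 20 min at RT, 525/598 nm.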
An asterisk follows results filed as active; ? = inconclusive; . = no result shown; [ ] = remark or other dose. Unless noted, calls follow the shape of the dose curve; as a rule, active = well fitted curve in the direction sought with a large enough effect; inconclusive = small, poorly fitted or top-dose-only effect, or another doubt; inactive = no such curve, though single readings can be large; an effect the other way counts as inactive or inconclusive. Unless noted, % is scaled to controls: 0 for no effect and ±100 for the full control effect; potency is read from the fitted curve at half-maximal effect.

SMILES	Sm TGR inh	RE007 growth inh	AmpC inh detg	AmpC no deterg	Giardia FBPA inh
CCOC(=O)N1CCC(NC(=O)c2cc(C(=O)NC3CCCC3)ccc2CO)CC1	3.8%	-1.6%	?	0.708µM*	4.2%
CCOC(=O)/C(C)=C1\NC(C)(C)Cc2ccccc21	2.3%	-0.3%	25.1µM*	?	-19.6%
CCSc1ccc(-c2ccco2)nn1	12.6µM*	-12.0%	-7.9%	-25.0%	-22.4%
Cc1ccc([C@@H]2[C@@H]3C(=O)N(C)C(=O)[C@@H]3[C@]3(C)C(=O)N(Cc4ccccc4)CC(=O)N23)o1	44.7µM*	-4.8%	?	24.9%	-6.2%
CCOc1ccc(C(=O)c2cn(CC(=O)Nc3ccc4c(c3)OCO4)c3ccc(OCC)cc3c2=O)cc1	1.2%	.	1.9%	.	.
CCOc1ccc(NC(c2ccccc2)P(=O)(OC)OC)cc1 (stereo not given)	15.8µM*	-1.8%	11.3%	0.4%	11.8%
COC(=O)c1sc(S(=O)(=O)N2CCC(C(N)=O)CC2)c(C(=O)OC)c1C	-12.7%	2.7%	1.2%	3.8%	11.1%
CSc1ccc(-c2ccco2)nn1	10µM*	-16.2%	5.4%	-19.1%	?
CCNc1ccc(Br)cc(C(=O)/C=C/c2ccc3c(c2)OCO3)c1=O	?	-18.2%	?	-52.3%	?
CCCCOc1ccc(C(=O)Nc2ccc(C)cc2[N+](=O)[O-])cc1	-9.4%	38.1%	-15.3%	-22.4%	-2.1%
O=S(=O)(Nc1ccccc1O)c1cccc2cccnc12	-1.4%	12.5%	-2.6%	-33.5%	-25.2%
S=C(NC1CCCCC1)NN1CCCCCC1	.	-10.3%	.	.	.
Cc1ccc(NC(=O)CCC(=O)N/N=C/c2cccs2)cc1	-2.9%	-4.8%	-7.6%	-26.8%	6.7%
O=C(COC(=O)c1cc(Br)ccc1O)NCC1CCCO1 (stereo not given)	-5.4%	24.4%	-5.4%	-5.2%	.
COc1ccccc1/C=N/N1C(=O)C(CC(=O)Nc2ccc([N+](=O)[O-])cc2OC)SC1=Nc1cccc(C)c1C (stereo not given)	.	.	0.6%	-41.5%	-12.5%
O=C1CSC(=S)N1/N=C/c1ccc(Cl)c([N+](=O)[O-])c1	22.4µM*	.	4.8%	12.6µM*	14.6%
CSC1=NSC2=NC(=O)/C(=C/c3coc4ccccc4c3=O)C(=N)N12	-25.8%	39.8µM*	?	-19.3%	-8.1%
COc1ccc(OC)c(NS(=O)(=O)c2ccc(N3CCCCS3(=O)=O)cc2)c1	4.3%	.	6.5%	.	.
Oc1ccc(/C(Cc2ccc3ccccc3n2)=N\Nc2ccccc2)c(O)c1	25.1µM*	81.3%	2.5%	-41.2%	?
COCCNc1nnc(SCC(=O)NC(=O)c2ccccc2)s1	2.1%	-14.4%	-19.5%	-23.7%	.
Cc1occc1-c1nnc(SCC(=O)c2ccc3c(c2)OCCO3)n1CC1CCCO1 (stereo not given)	50.1µM*	6.9%	-9.3%	2.7%	-5.6%
Oc1c(C(c2ccccn2)N2CCCCC2)cc(Cl)c2cccnc12 (stereo not given)	3.55µM*	?	?	-14.0%	-16.6%
Oc1ccc(COc2cccc3ccccc23)c2cccnc12	8.91µM*	.	-14.6%	-55.5%	.
Cc1ccc(NC(=S)N(Cc2cccs2)Cc2cc3cc(C)cc(C)c3[nH]c2=O)cc1	0.5%	8.0%	-8.5%	-25.9%	2.7%
N#Cc1cnn2ccn(C3OC(CO)C(O)C3O)c12 (stereo not given)	9.5%	1.8%	3.8%	-11.0%	1.8%
SMILES	Sm TGR inh	RE007 growth inh	AmpC inh detg	AmpC no deterg	Giardia FBPA inh
CC1=CC(=O)c2c(O)ccc(O)c2C1=O	?	.	?	14.1µM*	?
CCC(C)[C@H](NC(=O)[C@@H]1CSC2c3ccccc3C(=O)N21)C(=O)NCc1ccco1 (stereo not given in full)	44.7µM*	0.5%	-4.7%	-5.9%	-13.1%
O=C(NNC(=S)Nc1cccc(C(F)(F)F)c1)c1cccc(Cl)c1	0.3%	10.4%	-10.6%	-42.9%	23.5%
CCOC(=O)c1ccc(-n2c(CN3CCC(C(N)=O)CC3)nc3ccc([N+](=O)[O-])cc3c2=O)cc1	11.2µM*	-2.4%	?	19.0%	-14.5%
COc1ccc(C(=O)NN2C(=O)C3C4C=CC(O4)C3C2=O)cc1 (stereo not given)	17.8µM*	1.8%	2.5%	-19.4%	5.2%
O=C1CC(N2CCC(Cc3ccccc3)CC2)C(=O)N1CCc1ccccc1 (stereo not given)	11.2µM*	?	-0.5%	194.5%	-2.9%
C[N+](C)(C)c1ccc(/C=N/Nc2nc(Cl)c(C#N)c(Cl)c2Cl)cc1	44.7µM*	-19.7%	?	-4.3%	-5.4%
COc1ccc(OCC(=O)c2c(O)c3ccccc3oc2=O)cc1	31.6µM*	7.1%	-12.6%	-24.7%	?
O=C(CCN1CCc2ccccc2CC1)c1ccc2c(c1)OCCO2	0.355µM*	7.08µM*	-14.9%	-23.5%	1.8%
CC(C)(C)c1ccc(C(=O)Nc2nnc(C3=COCCO3)o2)cc1	-1.8%	-11.9%	-10.5%	-41.9%	.
Oc1ccc(C2CNCc3sccc32)cc1O (stereo not given)	35.5µM*	1.7%[18.4 µM]	?	-30.4%	-7.4%
CCc1ccc(S(=O)(=O)ON2C(=O)c3ccccc3C2=O)cc1	1.41µM*	-9.0%	35.5µM*	-5.1%[2.29 µM]	-1.2%
CSC1=NSC2=NC(=O)/C(=C/c3coc4ccc(O)cc4c3=O)C(=N)N12	?	-0.5%	?	-35.7%	-14.6%
CC1(C)OC2C(CO)OC(n3cnc4c(=S)nc(N)[nH]c43)C2O1 (stereo not given)	.	2.0%	.	.	.
COc1ccc(NC(=O)CSc2ccc(-c3ccco3)nn2)cc1	14.1µM*	17.2%	-5.1%	-33.5%	.
Cc1cc2oc(=O)cc(Cn3ccnc3)c2cc1O	-0.7%	-1.9%	-0.9%	-8.7%	-6.1%
CCOc1ccc(C(C)=O)cc1COC(=O)c1ccccc1C(=O)N(C)Cc1ccccc1	20µM*	3.6%	-14.6%	79.2%	.
CN(C)c1ccc(-c2cc3ccccc3c(=O)o2)cc1	.	-0.8%	.	-19.0%	.
Cc1cccc(NC(=O)c2onc3c2CCCC3)c1C	-16.4%	3.98µM*	-2.5%	-14.5%	1.4%
CC1(C)Cc2c(C#N)c(NCCN3CCOCC3)nc(-c3ccccc3)c2CO1	-4.7%	-7.1%	-5.5%	82.0%	4.8%
CCCn1c(SCC(=O)Nc2c(CC)cccc2CC)nnc1C(C)C	-14.9%	-3.3%	3.1%	-5.1%	1.4%
CCC1C/C(=C/c2ccco2)C(=O)/C(=C/c2ccco2)C1 (stereo not given)	20µM*	.	?	-37.3%	-11.6%
CCCCc1nc(NCCO)c(C#N)c2c1CCCC2	-3.2%	6.2%	3.6%	24.9%	7.4%
CCN1CCN(C(=O)CS(=O)(=O)Cc2nc(-c3ccccc3C)oc2C)CC1	-19.7%	1.2%	-6.4%	30.2%	3.9%
